Data taken from PubChem BioAssay (NCATS).
Records with an inconclusive call do not appear. A call without a number means that no potency is given here. Activity calls are given as the source filed them. Calls follow the shape of the dose curve; as a rule, active = well fitted curve in the direction sought with a large enough effect; inconclusive = small, poorly fitted or top-dose-only effect, or another doubt; inactive = no such curve, though single readings can be large; an effect the other way counts as inactive or inconclusive.

Columns and labels:
[1] = qHTS to identify inhibitors of the type 1 interferon - major histocompatibility complex class I in skeletal muscle: primary screen against the NCATS LOPAC collection (AID 1347405);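 also: lytic HiBiT luminescence reporting HLA-B protein level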; also: potency is read from the fitted curve at half-maximal effect
In short: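 Immortalized human C25cl48 myoblasts with HiBiT knocked into endogenous HLA-B*08:01 were stimulated with 4.0 ng/ml IFN-beta and given compounds in a 7-point, 1:4.3 titration from 46 uM final; after 24 hrs, lytic HiBiT luminescence was read.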

[2] = qHTS for inhibitors of adenylyl cyclases using a fission yeast platform: a pilot screen against the NCATS LOPAC library (AID 1347410)
In short: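 S. pombe CHP2027 (AC9-GNAS-PDE4D2) carrying PKA-repressed fbp1-GFP, incubated 18 h at 30C in EMM with LOPAC compounds at up to 57 uM. GFP gain-of-signal read by laser scanning cytometry; DMSO negative control.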

[3] = Validation qHTS assay for inhibitors of Activation Induced Cytidine Deaminase (AID): UDG Counterscreen signal (AID 1347427); also: potency is read from the fitted curve at half-maximal effect
In short: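 Counterscreen read of UDG activity (2 U/mL, 4/3x) in the FRET deamination format with AID (1 uM, 4/3x), DJC20/DJC23 substrates (250 nM, 4x), 4 h at room temperature. NaOH stop, fluorescence at 560 ex/665 em.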

[4] = qHTS to identify inhibitors of the type 1 interferon - major histocompatibility complex class I in skeletal muscle: primary screen against the NCATS Mechanism Interrogation Plate v5.0 (MIPE) Libary (AID 1347411); also: nearly all actives have a fitted effect of over 65% in size
In short: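 Immortalized human C25cl48 myoblasts with HiBit knocked into endogenous HLA-B*08:01 were stimulated with 4.0 ng/ml IFN-beta and exposed to compounds (11-point 1:3 titration, top 46 uM final) for 24 hrs at 37 C; HiBiT lytic luminescence measured.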

Structure (SMILES)	Potency [1]	outcome [2]	Potency [3]	Potency [4]
O=C1C(SCCO)=C(SCCO)C(=O)c2ccccc21	10 µM (active)	inactive	inactive	
Oc1cc(O)cc(/C=C/c2ccc(O)c(O)c2)c1	inactive	inactive	inactive	inactive
COc1ccc2c(c1)CCC1C2CC[C@@]2(C)C1CC[C@@H]2NCCCCCCN1C(=O)CCC1=O (some centres undefined)	inactive	inactive	inactive	
COc1ccc(Br)cc1S(=O)(=O)NC(=O)/C=C/c1ccccc1Cc1ccc2ccccc2c1	inactive	inactive		
O=C(Nc1ccc2c(c1)CCN(Cc1ncn[nH]1)C2)c1ccccc1-c1ccc(C(F)(F)F)cc1	inactive	inactive		inactive
O=C(O)CC1CCCc2ccccc2C1O (centres undefined)	inactive	inactive	inactive	
NCCCCC(=O)O	inactive	inactive	inactive	
Nc1nc(Cl)nc2c1ncn2[C@@H]1O[C@H](COP(=O)(O)OP(=O)(O)OP(=O)(O)O)[C@@H](O)[C@H]1O	inactive	inactive	inactive	
NCCSSCCN	inactive	inactive	inactive	
CCN1/C(=C/C(C)=O)Sc2ccc(OC)cc21	inactive	inactive	inactive	inactive
NC(N)=NC(=O)c1nc(Cl)c(N2CCCCCC2)nc1N	inactive	inactive	inactive	
Brc1c(Br)c(Br)c2n[nH]nc2c1Br	inactive	inactive	inactive	
N.N.N.N.N.N.N.N.N.N.N.N.N.N.O.O.[Ru+4].[Ru+5].[Ru+5]	inactive	inactive	39.8 µM (active)	
OCC1O[C@H]([S-])[C@H](O)[C@@H](O)[C@@H]1O.[Au+] (some centres undefined)	17.8 µM (active)	inactive	inactive	
CC[C@H]1OC(=O)[C@H](C)[C@@H](O[C@H]2C[C@@](C)(OC)[C@@H](O)[C@H](C)O2)[C@H](C)[C@@H](O[C@@H]2O[C@H](C)C[C@H](NC)[C@H]2O)[C@](C)(O)C[C@@H](C)CN(C)[C@H](C)[C@@H](O)[C@]1(C)O	inactive	inactive		
Nc1nc(Cl)nc2c1ncn2[C@@H]1O[C@H](CO)[C@@H](O)[C@H]1O	inactive	inactive	inactive	
COC(=O)c1c(C)[nH]c(C)c1C(=O)c1ccccc1Cc1ccccc1	inactive	inactive	inactive	

Structure (SMILES)	Potency [1]	outcome [2]	Potency [3]	Potency [4]
COCCOc1cc2nc[nH]c(=O)c2cc1OCCOC	inactive	inactive		
CCN(CC)c1ncnc2c1ncn2[C@@H]1O[C@H](COP(=O)(O)OP(=O)(O)C(Br)(Br)P(=O)(O)O)[C@@H](O)[C@H]1O	inactive	inactive	inactive	
COc1ccccc1CN[C@@H]1CCCN[C@@H]1c1ccccc1	inactive	inactive		
CCNc1nc2c(ncn2[C@H]2C[C@H](O)[C@@H](CO)O2)c(=O)[nH]1	inactive	inactive		
NC[C@H]1O[C@@H](n2cnc3c(N)ncnc32)[C@H](O)[C@@H]1O	inactive	inactive	inactive	
NCCCS(=O)(=O)O	inactive	inactive	inactive	
O=C(Nc1cccc(C(=O)Nc2ccc(S(=O)(=O)O)c3cc(S(=O)(=O)O)cc(S(=O)(=O)O)c23)c1)Nc1cccc(C(=O)Nc2ccc(S(=O)(=O)O)c3cc(S(=O)(=O)O)cc(S(=O)(=O)O)c23)c1	inactive	inactive	inactive	
N=c1ccn2c(n1)O[C@H]1[C@H](O)[C@@H](CO)O[C@H]12	inactive	inactive	inactive	
CCCCC#Cc1nc(NC)c2ncn([C@@H]3O[C@H](CO)[C@@H](O)[C@H]3O)c2n1	inactive	inactive	inactive	
O=c1[nH]c2cc([N+](=O)[O-])c([N+](=O)[O-])cc2[nH]c1=O	inactive	inactive	inactive	
Nc1nc(SCc2ccc([N+](=O)[O-])cc2)c2ncn([C@@H]3O[C@H](CO)[C@@H](O)[C@H]3O)c2n1	inactive	inactive	inactive	
CN1CCc2cc(NC(=O)Nc3cccnc3)ccc21	inactive	inactive	inactive	
Cn1c(=O)c2[nH]c(-c3ccccc3)nc2n(C)c1=O	inactive	inactive	inactive	
OC[C@H]1O[C@@H](n2cnc3c(NC4CCCC4)ncnc32)[C@H](O)[C@@H]1O	inactive	inactive	inactive	
CC(=O)SCC[N+](C)(C)C	inactive	inactive	inactive	
O=c1[nH]c2cc(C(F)(F)F)ccc2n1-c1cc(C(F)(F)F)ccc1O	inactive	inactive	inactive	
Nc1ncnc2c1ncn2[C@@H]1O[C@H](COP(=O)(O)OP(=O)(O)OP(=O)(O)OP(=O)(O)OC[C@@H]2O[C@H](n3cnc4c(N)ncnc43)[C@@H](O)[C@H]2O)[C@@H](O)[C@H]1O	inactive	inactive	inactive	
